“And” between values parts separate entries of the source, which are not always exact repeats. Equal entries are not always repeated. Where a structure was tested more than once in an assay, its records may differ in their call. The source made the active and inactive calls. The calls were made as follows: active = hit-call score of the fitted dose curve at least 0.9, where 1 is the maximum; inactive = score below 0.9.
What follows are molecules tested on Thyroid Hormone Responsive (THRSP), THRSP (gene 7069) (assay: LTEA_HepaRG_THRSP: Life Technologies and Expression Analysis (LTEA) Assay for Thyroid Hormone Responsive (THRSP) using HepaRG (AID 2283536)). Conditions: mRNA level, 48 h; actives raise or lower the signal.
Procedure: LTEA_HepaRG is a cell based, multiplexed-readout assay that uses HepaRG, a human liver cell line, with measurements taken at 48 hours after chemical dosing on a 96-well plate.LTEA_HepaRG_THRSP is one of 102 assay component(s) measured in the LTEA HepaRG cell culture assay. It is a marker of NR mediated metabolism.Data from the assay component LTEA_HepaRG_THRSP was analyzed into 1 endpoint. This assay endpoint, LTEA_HepaRG_THRSP, was analyzed with bidirectional fitting relative to DMSO as the negative control and baseline of activity. Using a type of inducible reporter, measures of mRNA induction for gain or loss-of-signal activity can be used to understand regulation of transcription factor activity. To generalize the intended target to other relatable targets, this assay endpoint is annotated to the growth factor intended target family, where the subfamily is NR mediated metabolism.
A total of 1060 chemcials from the ToxCast library were tested in eight-point concentration-response experiments. Cell culture and cytotoxicity assays were conducted at Thermo Fisher Scientific's Custom Services facility (Madison, WI). A single lot of human HepaRG cells (Thermo Fisher Scientific, Frederick, MD) was used for the cell culture experiments. 96-well format collagen type I coated plates of human HepaRG cells were prepared using established methods. Briefly, cryopreserved HepaRG cells were thawed, plated at a density of approximately 100,000 cells/well in HepaRG Thaw, Plate, and General Purpose media (HPRG770, Thermo Fisher Scientific), and incubated for 48 hours. 0.5% DMSO was selected as vehicle control to balance the requisite need of DMSO in HepaRG cultures to maintain differentiation (for example, baseline metabolism, proportions of hepatocytes vs. cholangiocytes), while enabling further hepatic receptor pathway activation (for example, PXR and CAR) in response to chemical exposure. 48 hours after plating, the culture medium was replaced with HepaRG Serum-Free Incudtion Media. Cells were exposed to each test chemical in duplicate and maintained in CO2 incubators for another 48 hours. Chemical plates were thawed to room temperature and 200x concentrations of treatment groups were prepared. 8-point conentration-reponse curves were made with the highest exposure at 100 uM, followed by half-log dilutions, all in 0.5% DMSO. Each test plate contained variouse controls, induction positive controls (1mM phenobarbital), cytotoxicity positive controls ([…] aflatoxin B1), vehicle controls (0.5% DMSO), and total lysis controls (0.5% DMSO). Cell morphology images were taken using an Essen IncuCyte FLR automated microscope, with six 96-well plates imaged in about 24 minutes. Images were captured and exported and JPEG files. Spent culture media was transfered to black-well plates for the LDH assay, and remaining media was sorted at -80 C for later use. Cells were treated with RLT buffer and frozen until shipped for gene expression analysis. Total RNA was isolated from the cell suspension in 75 uL of Buffer RLT (Qiagen, Germantown, MD 20874) by Quintiles/Expression Analysis (Durham, NC) using a custom isolation procedure. Total RNA from each plate well was transferred to a preamplification plate. Fluidigm's 96.96 Dynamic ArrayTM (Fluidigm, Amsterdam, the Netherlands) technology was used for gene expression analyses by quantitative reverse transcription polymerase chain reaction (qRT-PCR, performed by Quintiles/Expression Analysis, Durham, NC)89. Standard TaqManTM Assays (Applied Biosystems/ThermoFisher Scientific, Foster City, CA) were used to assess the expression of 93 genes selected based on their selectivity and sensitivity to important hepatic receptors known to be modulated by environmental chemicals; importance in human hepatocyte functionality; and hepatotoxicity. […]

SMILES	AC50	outcome
CCOCN(C(=O)CCl)c1c(C)cccc1CC	9.92 µM (active)	–
O=C(O)CCCOc1ccc(Cl)cc1Cl	–	inactive
CCC(C)(NC(=O)c1cc(Cl)c(C)c(Cl)c1)C(=O)CCl (stereo not given)	95.3 µM (active)	–
CCN(CC)C(=O)SCc1ccc(Cl)cc1	–	inactive
CC(C)(C)C(O)/C(=C\c1ccc(Cl)cc1Cl)n1cncn1 (stereo not given)	–	inactive
O=C(O)COc1ccc(Cl)cc1Cl	–	inactive
CC1(c2ccc(Oc3ccccc3)cc2)OC(=O)N(Nc2ccccc2)C1=O (stereo not given)	24.1 µM (active)	–
COc1nn(CSP(=S)(OC)OC)c(=O)s1	–	inactive
CNC(=O)/C=C(\C)OP(=O)(OC)OC	–	inactive
O=S1OCC2C(CO1)C1(Cl)C(Cl)=C(Cl)C2(Cl)C1(Cl)Cl (stereo not given)	41.7 µM (active)	–
COP(=S)(OC)Oc1ccc([N+](=O)[O-])cc1	–	inactive
O=C(O)C(F)(F)C(F)(F)C(F)(F)C(F)(F)C(F)(F)C(F)(F)C(F)(F)F	26.1 µM (active)	inactive
CNC(=O)CSP(=S)(OC)OC	–	inactive
CNC(=O)Oc1ccccc1OC(C)C	–	inactive
OCCOc1ccccc1	–	inactive
CNC(=O)Oc1cccc(N=CN(C)C)c1	–	inactive
CC[C@H](C)[C@H]1O[C@]2(C=C[C@@H]1C)C[C@@H]1C[C@@H](C/C=C(\C)[C@@H](O[C@H]3C[C@H](OC)[C@@H](O[C@H]4C[C@H](OC)[C@@H](O)[C@H](C)O4)[C@H](C)O3)[C@@H](C)/C=C/C=C3\CO[C@@H]4[C@H](O)C(C)=C[C@@H](C(=O)O1)[C@]34O)O2 (tested in a mixture with another compound)	–	inactive
Clc1ccccc1-c1nnc(-c2ccccc2Cl)nn1	50 µM (active)	–
Cc1[nH]c(=O)n(C(C)(C)C)c(=O)c1Cl	50 µM (active)	–

SMILES	AC50	outcome
C#CCN1C(=O)COc2cc(F)c(N3C(=O)C4=C(CCCC4)C3=O)cc21	–	inactive
CN1CSC(=S)N(C)C1	–	inactive
Oc1cc(Cl)ccc1Oc1ccc(Cl)cc1Cl	94.7 µM (active)	inactive
O=S(=O)(O)C(F)(F)C(F)(F)C(F)(F)C(F)(F)C(F)(F)C(F)(F)C(F)(F)C(F)(F)F	34.2 µM (active) and 45.8 µM (active) and 60 µM (active)	inactive
O=C1c2ccccc2C(=O)N1SC(Cl)(Cl)Cl	–	inactive
C[C@H]1[C@H](c2ccc(Cl)cc2)SC(=O)N1C(=O)NC1CCCCC1	90.2 µM (active)	–
O=C(Nc1ccccc1)Nc1cnns1	73.5 µM (active)	–
N#CN	–	inactive
CCOC1Oc2ccc(OS(C)(=O)=O)cc2C1(C)C (stereo not given)	89.3 µM (active)	–
CC(C)(C)C(O)C(Oc1ccc(Cl)cc1)n1cncn1 (stereo not given)	35.3 µM (active) and 36 µM (active) and 27.9 µM (active)	–
CC1(C)C(C=C(Cl)Cl)C1C(=O)OC(C#N)c1ccc(F)c(Oc2ccccc2)c1 (stereo not given)	–	inactive
CCc1ccc(C(=O)NN(C(=O)c2cc(C)cc(C)c2)C(C)(C)C)cc1	21.5 µM (active)	–
CCCN(CCOc1c(Cl)cc(Cl)cc1Cl)C(=O)n1ccnc1	3.79 µM (active)	–
N#Cc1c(Cl)c(Cl)c(Cl)c(C#N)c1Cl	13.2 µM (active)	–
O=[N+]([O-])c1c(Cl)c(Cl)c(Cl)c(Cl)c1Cl	–	inactive
CCCN(CCC)c1c([N+](=O)[O-])cc(C(F)(F)F)cc1[N+](=O)[O-]	–	inactive
CCC(C)(C)C(=O)OC1=C(c2ccc(Cl)cc2Cl)C(=O)OC12CCCCC2	–	inactive
O=C(NC(=O)c1c(F)cccc1F)Nc1ccc(OC(F)(F)C(F)OC(F)(F)F)c(Cl)c1 (stereo not given)	6.25 µM (active)	–
